Hits are enriched below; roughly 2.4% of the tested compounds scored in any of these assays.
D2 PAM-1 = human D2 receptor positive allosteric modulation. DiscoveRx D2 beta-arrestin cells, luminescence, 90 min; 100% = 57 uM dopamine signal. potentiation, % (test concentration not listed). hit rate 0.23% among 360,000; in the data active = potentiation above about 50%; inconclusive = mostly about 30% to 49%
Target sequence (P14416 whole entry, looked up): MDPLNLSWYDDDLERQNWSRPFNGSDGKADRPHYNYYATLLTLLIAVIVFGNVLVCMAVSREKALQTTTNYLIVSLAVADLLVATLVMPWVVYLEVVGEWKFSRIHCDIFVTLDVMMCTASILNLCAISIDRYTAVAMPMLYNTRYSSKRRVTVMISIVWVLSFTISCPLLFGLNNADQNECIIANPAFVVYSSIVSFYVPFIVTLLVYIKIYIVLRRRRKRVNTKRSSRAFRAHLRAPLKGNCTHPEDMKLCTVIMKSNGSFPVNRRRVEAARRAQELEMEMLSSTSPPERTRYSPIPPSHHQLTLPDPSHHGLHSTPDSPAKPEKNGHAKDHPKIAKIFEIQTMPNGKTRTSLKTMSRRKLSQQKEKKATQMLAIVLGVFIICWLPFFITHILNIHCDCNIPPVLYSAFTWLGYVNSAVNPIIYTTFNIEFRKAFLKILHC
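PathHunter beta-arrestin assay in DiscoveRx D2 cells. Compounds were added with an EC20 of dopamine (50 nM final) for 90 min at 37 deg C. Luminescence was read 1 h after detection reagent, with 57 uM dopamine as the EC100 control.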
D2 ag-1 = human D2 receptor agonism in beta-arrestin assay | DiscoveRx PathHunter D2 beta-arrestin, luminescence, 90 min; 100% = 57 uM dopamine signal | activation, % (no concentration beside the values) | hit rate 0.084% among 360,000 | AID 624465; in the data active = activation above about 40%; inconclusive = between about 15% and that limit
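Agonist mode: compounds alone added to overnight-plated D2 PathHunter cells for 90 min at 37 C, with 57 uM final dopamine (EC100) defining full response. Beta-arrestin recruitment detected by chemiluminescent reagent, read after 1 h at ambient temperature.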
D2 PAM-2 = D2 dopamine receptor (human) potentiation; HEK293 T-REx D2, calcium flux, EC20 dopamine potentiation; potentiation, % at 10 µM; P14416; hit rate 0.34% among 340,000;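 active = potentiation over 3 SD above the plate norm, cut at about 30% in these data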
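Potentiation of an EC20 dopamine calcium response measured kinetically over 180 s, after a preceding 180 s compound-only read flagging agonists. Cells: inducible Hek293 Trex D2 line, 4000/well, cultured overnight at 30 C before dye loading.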
D2 antag = antagonists of human D2 dopamine receptor; P14416; HEK293 TREx D2 cells, calcium flux, dopamine EC80; inhibition, % at 10 µM; hit rate 2% among 340,000; AID 485344; in the data active = inhibition above about 30%; inactive = below that, where a call was filed
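Dopamine at EC80 is the agonist stimulus; test compounds precede it by 180 s. Calcium flux read kinetically in a force-coupled, inducible HEK293 T-REx D2 cell line.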
D2 ag-2 = agonists of human D2 dopamine receptor; activation, % at 2 µM; AID 485358; hit rate 0.53% among 340,000; HEK293 T-REx D2 cells, calcium flux agonist mode; P14416;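 active = activation over 3 SD above normal in the single-dose calcium agonist read, cut at about 30% in these data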
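Agonism is scored from calcium flux in a force-coupled, inducible HEK293 cell line expressing D2, read kinetically for 180 s after compound addition against dopamine controls.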
A number is an active result; i = inactive; ? = inconclusive; nt = no result given.

SMILES	D2 PAM-1	D2 ag-1	D2 PAM-2	D2 antag	D2 ag-2
CC(C)COC(=O)c1ccc2c(c1O)C(=O)c1ccccc1C2=O	62	i	i	i	i
COc1ccccc1NC(=O)Cn1c(O)c(N=NC(=O)c2ccccc2O)c2ccccc21	i	?	i	55	i
CCOc1ccc(N2CC(C(=O)Nc3ccccc3F)CC2=O)cc1 (stereo not given)	i	i	i	34	i
COCc1nnc(NC(C)=O)s1	i	i	i	32.4	i
O=C(Nc1cccc(Cl)c1)NC1CCN(C2CCCCC2)C1 (stereo not given)	i	i	i	84.9	i
O=C(Nc1ccc(Cl)cc1)N1CCC(c2nc(-c3ccccc3Cl)no2)CC1	i	i	i	31	i
CN(C)S(=O)(=O)c1ccc2c(c1)N(CC(=O)Nc1ccc(F)cc1)C(=O)CS2	nt	nt	i	nt	i
COc1ccc(-c2cn3c(n2)sc2cc(C(=O)Nc4cccc(SC)c4)ccc23)cc1	nt	nt	i	nt	i
CCc1cc2ccc(C)cc2nc1SCC(=O)Nc1cc(C)on1	i	i	i	i	i
Cc1ccc(C)c(-c2[nH]c3c(c2-c2c(-n4cccc4)n(C)c(=O)[nH]c2=O)c(=O)[nH]c(=O)n3C)c1	nt	nt	i	nt	nt
CC(=O)Nc1sc2c(c1CN1CCN(c3ccccn3)CC1)CCCC2	i	i	i	i	i
O=C(O)c1cc2c(s1)-c1ccccc1OC2	i	i	i	i	i
COC(=O)c1ccccc1NC(=O)c1cc(-c2ccc(Cl)cc2)on1	nt	nt	i	nt	nt
COc1ccc(NC(=O)CSc2ccc3nc(-c4ccccc4)cn3n2)c(OC)c1	nt	nt	i	nt	i
CC(C)(C)C1CCc2c(sc(NC(=O)c3cc4ccccc4c(=O)o3)c2C(N)=O)C1 (stereo not given)	nt	nt	i	nt	i
CC(OC(=O)c1cccs1)C(=O)NCc1cccs1 (stereo not given)	i	i	i	i	i
O=C(c1cccc(F)c1)N1CCN(C(=O)C(c2ccccc2)c2ccccc2)CC1	i	i	nt	31	i
COc1ccccc1CNC(=O)c1cnc2sc(N3CCOCC3)nn2c1=O	nt	nt	i	nt	i
COc1cccc(OCC(O)CN2CCOCC2)c1 (stereo not given)	i	i	i	i	i
COc1ccc(/C=N/NC(=O)c2nn(-c3ccccc3)c(=O)c3c(N)scc23)cc1	i	i	i	i	i
CCOC(=O)C(=CNc1cc(C)nn1-c1ccc(C)cc1)C(=O)OCC	64.9	i	i	i	i
Cc1cc(/C=N/NC(N)=S)c(O)c(/C=N/NC(N)=S)c1	i	i	i	i	45.1
CC(=O)N1CCC2(CC1)C(C#N)=C(N)Oc1c2sc2nc(C)cc(C)c12	i	i	i	i	i
COc1ccc(OC)c(C2C3=C(CCCC3=O)Nc3c2c(=O)n(C)c(=O)n3C)c1 (stereo not given)	i	i	32	i	i
COc1cc(OC)cc(C(=O)NC2CC(C)(C)NC(C)(C)C2)c1	i	i	i	82.5	i
SMILES	D2 PAM-1	D2 ag-1	D2 PAM-2	D2 antag	D2 ag-2
Cn1cccc1C(=O)OCC(=O)N1CC(=O)Nc2ccccc21	i	i	i	33.7	i
Cc1ccc(C(C)C)c(OCCN2CCc3ccccc3C2)c1	i	i	i	i	i
COc1ccc(N=Cc2sc(O)c3ccccc23)cc1	113	?	i	i	i
CC1CCCCN1C(=O)c1cccc(NC(=O)c2ccccc2)c1 (stereo not given)	i	i	i	36.5	i
CCOc1ccc(CCNC(=O)c2[nH]c3cc(OC)ccc3c2Sc2ccccc2)cc1OCC	nt	nt	i	nt	i
CCSc1nc2c([nH]c3ccccc32)c(=O)n1-c1ccc(F)cc1	nt	nt	i	nt	i
CC1CCCN(CCOc2ccc(Br)cc2)C1 (stereo not given)	i	i	i	62.9	i
CC(=O)N1C(C)(C)CC(=NOC(=O)c2ccc(C)cc2)CC1(C)C	67	?	i	i	i
Cc1ccccc1-c1noc(N)c1C#N	76	i	i	i	i
COc1ccccc1CCNCc1ccc(OC)c(OCc2ccccc2)c1	i	i	nt	nt	nt
CSc1ccccc1C(=O)OCC(=O)N1CCCC1=O	i	i	52	i	i
C=CCn1c(N)c(-c2nc3ccccc3n2C)sc1=S	i	i	31	i	i
CCOC(=O)c1noc2nc(C)n(CC(=O)NC(C)CC)c(=O)c12 (stereo not given)	nt	nt	i	nt	i
Cc1ccc(C)c(N2CCN(C(=O)c3cc(S(=O)(=O)N4CCCCC4)cn3C)CC2)c1	nt	nt	i	nt	i
Cc1ccc(C(=O)N/N=C\c2ccc(-c3ccc(Cl)cc3)o2)cn1	i	i	30	i	i
CCCOc1ccccc1N/C(N)=N/c1nc(C)cc(C)n1	i	i	i	30.9	i
Cn1nnc2c(N3CCN(c4cccc(Cl)c4)CC3)ncnc21	nt	nt	i	nt	i
COc1ccc(CC2(CO)CCN(C/C=C/c3ccccc3OC)CC2)cc1	i	i	i	i	i
COc1c(C)cc(Br)cc1C(=O)O	i	i	i	40.5	i
Clc1ccc(CN2CCC(c3ccccc3)CC2)cc1	i	i	i	85	i
CC(C)NC(=O)/C(=N\O)c1ccccc1	i	i	i	32	i
COc1ccccc1OCC(=O)Nc1ccc2c(c1)OCO2	i	i	i	32	i
CC1(C)Cc2c(sc(/N=C/N3CCCC3)c2C#N)C(C)(C)N1	i	i	i	32.9	i
CCC1CN(C(=O)N2CCC(C(=O)NCCC3=CCCCC3)CC2)c2ccccc2O1 (stereo not given)	nt	nt	nt	nt	i
COc1cc(/C=C2/SC(=S)NC2=O)ccc1OS(=O)(=O)c1ccc(C)cc1	i	i	i	i	i
SMILES	D2 PAM-1	D2 ag-1	D2 PAM-2	D2 antag	D2 ag-2
CCc1ccccc1NC(=S)NC1CC2CCCC(C1)N2Cc1cccs1 (stereo not given)	i	i	i	72	i
Cc1nn(CC(=O)NC(C)c2ccccc2)c(=O)c2cc3occc3n12 (stereo not given)	nt	nt	i	nt	i
COc1ccc(C2N(C(=O)N(C)C)CCN2S(=O)(=O)c2ccc(OC)cc2)cc1 (stereo not given)	i	i	i	37.0	i
CCc1ccc(S(=O)(=O)c2c[nH]c3cc(OC)c(OC)cc3c2=O)cc1	nt	nt	i	nt	i
O=C1c2cccc3c([N+](=O)[O-])ccc(c23)C(=O)N1c1ccccn1	?	?	i	i	i
Cc1cccc(NCc2nnc3n2CCCCC3)c1C	nt	nt	i	nt	i
CCOc1cc(CNC(=O)CSc2n[nH]c(-c3ccccc3)n2)cc(OCC)c1OCC	nt	nt	i	nt	i
CCCn1c(SCC(=O)N2CCc3ccccc32)nnc1-c1ccco1	i	i	i	i	i

Bioassay records deposited in PubChem by National Center for Advancing Translational Sciences (NCATS).
